This is part of a sample that, as a whole, favours compounds with a hit. Of some 83,000 tested, about 20% had one in any assay.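 In brief: 96-well plates, 48 h treatment, single concentration, percent growth endpoint.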 Active and inactive are the calls of the source. How the source made its calls: active means growth percent below 10; inactive means the rest.
What follows are compounds tested on NCI-H23 lung (assay: NCI-60 one-dose screen, 48 h (100 = growth as untreated, 0 = no growth, -100 = all killed)). Settings: 10 µM unless noted.

SMILES | growth
CC(C)C1=NOC(=O)C1=Cc1cn(-c2ccccc2)nc1-c1ccccc1 | 98% (inactive)
CCN(CC)CCCNCc1cc(-c2ccccc2)nc2ccccc12 | 36% (inactive)
CCOC(=O)CCC[P+](c1ccccc1)(c1ccccc1)c1ccccc1 | 87.9% (inactive)
Cc1cccc(C[C@H](NC(=O)Nc2ccc(Cl)cc2F)C(=O)N[C@@H]2C(=O)N3C[C@H](O)C[C@H]3C(=O)N3CCN(C)C[C@H]3C(=O)N[C@@H](C)C(=O)N3C[C@H](C)C[C@H]3C(=O)O[C@H]2C)c1 | 35.3% (inactive)
COc1cc(C)cc2oc3oc(=O)c(C(=O)c4cc5cc(Br)ccc5o4)cc3c(=O)c12 | 107% (inactive)
COc1ccc(CC(C#N)c2ccc(Cl)cc2)cc1 (stereo not drawn) | 77.2% (inactive)
Clc1ccc(/C=N/Nc2nc3ccccc3s2)c(Cl)c1 | 90.4% (inactive)
Nc1nc(SCc2cccc([N+](=O)[O-])c2)c2[nH]cnc2n1 | 102% (inactive)
COC(=O)[C@]12CCC(C)(C)C[C@H]1C1=CC[C@@H]3[C@@]4(C)C/C(=C/c5cccnc5)C(=O)C(C)(C)[C@@H]4CC[C@@]3(C)[C@]1(C)CC2 | -40.6% [100 µM] (active)
Cn1cc(-c2nnc(-c3cn(C)c4ncccc34)o2)c2ccccc21 | 51.3% (inactive)
Cc1ccc(C2=C/C(=C/c3ccc(Br)cc3)C(=O)N2CCc2ccc(S(N)(=O)=O)cc2)cc1 | 100% (inactive)
COc1ccc2nc3cc(Cl)ccc3c(Nc3ccc(O)cc3)c2c1 | 72.8% (inactive)
CCCCN(CC)CC(CC)Nc1cc(OC)cc2cccnc12 (stereo not drawn) | 113% (inactive)

From PubChem BioAssay (NCI)
